# Screen size: about 53,000 sequences; about 3,700 (7%) were called active. This excerpt belongs to a sample that is enriched for actives. A number with no mark means an inactive call.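 How the source made its calls: active means gene knockdowns whose robust z-score for IL-1 alpha signal is at least 2 or at most -2, so actives lie on both sides; inactive means the rest.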
# Test: Components of the Cytosolic LPS Sensing Pathway: Gene Identification via Genome-wide siRNA Screen;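 further: robust z of the log signal after scaling to non-targeting control siRNA wells of the plate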
# Settings: RAW264.7 macrophages, IL-1a HTRF, actives lie on both sides, screened at 100 nM (by protocol), cells primed 5 h with Pam3CSK4 first
# Summary of the method: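 Read-out: IL-1a HTRF on supernatant, divided by plate negative-control median ×100, log-transformed and converted to robust z-score. Cells were RAW264.7 given 100 nM siRNA, Pam3CSK4-primed 5 hours, then LipidA-transfected 24 hour.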
row,Sequence,z-score
1,GGCUCUAUGUUUAUAAUGATT against Olfm5,-2.07 (active)
2,GGUUAUCAAACAGGUGUUGTT against Aldh3b1,2.22 (active)
3,GGCUGUUGAACUUAAUCCCTT against Tomm70a,-2.25 (active)
4,CCAAGUCGUAAUCUAGAAGTT against Scn7a,0.191
5,GCUGGACCUUCAUGUAAUATT against Pcsk1,-0.234
6,GAACAACAACAGACAAGUGTT against Cxcl12,-0.65
7,CCAUAGGUAUGUUAAUCGATT against Polr1b,-0.426
8,GGUGGAAUAUAGCUUCAUCTT against Ifngr2,1.06
9,GCGGAAUUGGAAAAUGCCGTT against Hbs1l,0.283
10,GCUCUGCUCUUCUGAAGCATT against Dohh,-2.42 (active)
11,AAGAGCCAUUAAUCGAGAATT against Cklf,-0.0691
12,GACAAGCAAUAAAGAAAGATT against Lce1l,-1.45
13,GCCUAAGAAAUUAGUGAAUTT against Rflna,0.204
14,GCCCUCCGAGAAAAACAUCTT against Gjb5,2.05 (active)
15,GCCGGAAUCAAGAUUAUCATT against Foxm1,-2.04 (active)
16,GGCAGUUCAUGUUUAAAGATT against Fgfr1op2,-0.381
17,GGACAAAACCUCAGUUGAUTT against Bves,1.05
18,GGCAAAUAUUUCCAAGUACTT against Cpq,-1.57
19,GGAUACAUUAAGGUGCAAGTT against Aldh1a7,0.819
20,GCCUAUUCUAUCGAUAACCTT against Cdh23,0.801
21,GGCCCUCCCAAAUCAUUUGTT against Slc30a6,0.188
22,CGAUCUAGUCCGCCAUUACTT against Lck,-1.3
23,GGGUGAUGAUCUUCAGCAATT against Txnrd3,-0.616

row,Sequence,z-score
1,GGUUAUGCAUUACUCUCUUTT against Prkdc,0.0207
2,GGUUUAGCUGCAUUAAAAGTT against Lrrc27,0.956
3,CGAUUUGCCCAAUAAAGAATT against Scn9a,0.223
4,GGUGAAGAGUGAUUUUAAUTT against Il10,1.03
5,GCUAUGGAUCAAAGAAUUATT against Senp1,0.204
6,GGAGGUCCAUGUCCUGCUUTT against Mesp2,0.336
7,GGGAAUAAUGUCUAGUUUGTT against Fam126a,0.215
8,GCCAGAGCUAGUUGAAUCCTT against Rce1,1.14
9,GGUUUUUCGAGUUUUUUCUTT against Msx1,1.06
10,CCUGGACACGAUUUCAGAGTT against Rbm6,1.18
11,GCGACAAGAGGCUUUAGCATT against Selenos,0.692
12,GGUAUCCAGAUGAAAGAUGTT against Nlrp10,-1.13
13,GGAUGGUCUUAGGAUUACGTT against Fgf15,2.04 (active)
14,AUCUCUCCUGUUCUAACACTT against Olfr26,-0.242
15,GGCUAUAAUGAACCAGCUGTT against Ubr3,-0.208
16,GGCCAGAGACUGCCUGAUUTT against Acaa1b,0.225
17,GGACACUCAAUGAAAUCUATT against Foxp3,1.21
18,CGUGCUAAACCAAGACUUATT against Lyplal1,1.25
19,CGUCCAAGCAUAUAUGAAATT against Slfn8,1.36
20,CCACAUCAAGUCUAUCAUCTT against Ryr1,-1.19
21,GGAGGAAAUAUGUUAACUATT against Atp6ap2,1.22
22,GGAUGAGAAUGGUUAUACUTT against Asz1,0.328
23,GGCAGAUCAGAAUUGAAUUTT against Fgd6,-0.528

row,Sequence,z-score
1,GGUGUCUUUACGUCUCCCATT against Neto1,-2.56 (active)
2,GGAAGCAAUGUGAGAAAUUTT against Tmem91,2.54 (active)
3,GCUGCUCAGUUUCUUCCAATT against H4c9,2.08 (active)
4,GCCUCUUCAAUCACAUUUATT against Atp6v0a4,3.27 (active)
5,GGCCUAUCUGACCUACACCTT against Wnt8a,-0.271
6,GGCCUUAAAGAAACACAAGTT against Hnrnph2,2.3 (active)
7,CCGCUUGCUCAUUGUAUCATT against Ruvbl2,-0.976
8,GGAGUAAAGACAUUCAGGATT against Nlrp4f,0.716
9,CCUCUAGAUAGUGUUAGAGTT against Smarcd1,-2.19 (active)
10,GCAUGUAGACUACAACGUGTT against Myoz1,-1.27
11,GGCUCCUAGUGAUUAAAAGTT against 4930578I06Rik,0.0788
12,GGCUACCUACAGCACCAACTT against Esyt1,-1.58
13,CCAUGAAGAACAAGAAAACTT against 1700010D01Rik,0.239
14,GGACAAUGAACUGAUUACCTT against Ap1s2,0.992
15,CGGAAGAACUACAAGUCGATT against Sipa1l3,2.09 (active)
16,GGGUACCUGUGGUUUUUGUTT against Hdhd5,-0.481
17,GGCAGAAAACAAGAUAAAGTT against Eif4h,-0.325
18,GGUUUUUCUAACUUUGGUCTT against Cdcp2,-0.0176
19,GGGAAUCACCCUGAGAAAGTT against Ccndbp1,-0.269
20,CGGUGAUCAAUCAUUGUAATT against Tas2r113,-2.16 (active)
21,CGGUGCACAACGUACCAAUTT against Srxn1,-0.0189
22,CGACUUCGCCUUAUGAGAUTT against Tst,-1.19
23,CCAAGAGAUUGCUAAUUGCTT against Runx1t1,-0.695
